YjeE inh = YjeE (TsaE) inhibition, E. coli; AID 605; Potency, µM; 71,000 tested, 0.05% active; purified YjeE enzyme, qHTS inhibition assay
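Fluorescence polarization of a BODIPY Texas Red–ADP probe (2 uM) bound to purified YjeE (10 uM) was read after 15 min room-temperature incubation with compounds. Loss of polarization marks inhibitors; ADP serves as titrated control.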
BRCT inh green = inhibitors of human BRCA1 BRCT-phosphoprotein interaction (green fluorophore) | BRCA1 BRCT-phosphopeptide binding, green fluorescence polarization | Potency, µM (doses to about 76.9 µM), most hits filed as inhibitors | 75,000 tested, 0.05% active
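Compounds were incubated for 12 min at room temperature with a complex of 100 nM fluorescein-tagged pBACH1 decapeptide and 250 nM His-tagged BRCT protein. Buffer was phosphate pH 7.3 with EDTA, DTT and Tween 20. Disruption of binding lowers the polarization signal.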
Tau fil binding = tau filament binding. P10636. recombinant tau filaments, thioflavin S fluorescence, 15 h; filaments grown with octadecylsulfate alongside compound. Potency, µM (highest dose often 57.1 µM). 71,000 tested, 2% active. AID 596;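 further: actives lower thioflavin S fluorescence by blocking filaments or displacing dye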
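ThS-based fibril read: tau 1 uM final, inducer ODS 30 uM final, 37 C for 15 h, ex 450/em 510 nm.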
Pol III holo inh = DNA polymerase III holoenzyme inhibition; 71,000 tested, 0.25% active; reconstituted DNA polymerase III holoenzyme replication, biochemical; Potency, µM (highest dose often 57.1 µM)
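Reconstituted *E. coli* holoenzyme (0.35 nM Pol III, 1 nM beta, 154 nM SSB, 2 nM primase) was preincubated with compound for 15 min at RT. Synthesis on 1.4 nM ssM13Gori ran 35 min, then was stopped with PicoGreen/EDTA and read as dsDNA fluorescence.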
Hsp90 Hop PPI = changes Hsp90-Hop TPR2A binding signal, up or down; Potency, µM (series often up to 57 µM); 71,000 tested, 0.44% active; AID 595; AlphaScreen TPR2A-His6 binding biotin-Hsp90 C-terminal peptide; active means well fitted curve in either direction with a large enough effect; inconclusive means small, poorly fitted or top-dose-only effect, or another doubt
BRCT inh red = inhibitors of human BRCA1 BRCT-phosphoprotein interaction (red fluorophore). P38398. BRCT-phosphopeptide binding, red fluorescence polarization. Potency, µM (doses to about 76.9 µM), most hits filed as inhibitors. 75,000 tested, 0.03% active. AID 892
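Rhodamine-labelled pBACH1 10-mer (100 nM) bound to BRCT domain (100 nM) at pH 7.3; compounds incubated 12 min room temperature, polarization read. Free peptide defines full inhibition; unlabelled decapeptide titrated as control.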
Hsp90-TPR2A inh = confirmation and counter-screen of Hsp90 TPR2A co-chaperone interaction disrupters; AlphaScreen TPR2A-His6 / biotin-Hsp90 peptide binding; 45 tested, 100% active; shares compounds with Hsp90 Hop PPI; activity, negative = inhibition, % at 40 µM or 46 µM, hits read low;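 active means compound lowering the Hsp90 and TPR2A binding signal, whether or not the linker counterscreen also flagged it as an artifact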
Tau ThS bind = tau filament binding by ThS displacement; recombinant tau filaments, Thioflavin S fluorescence displacement; shares compounds with Tau fil binding; 60 tested, 40% active; Potency, µM; calls by dose curve
aSyn ThS displ = displaces Thioflavin S from alpha-synuclein fibrils. shares compounds with Tau fil binding. 60 tested, 40% active. Potency, µM. recombinant alpha-synuclein fibrils, ThS fluorescence displacement. AID 937; calls by dose curve
Abeta ThS bind = displaces Thioflavin S from Abeta1-42 fibrils | AID 956 | Potency, µM | Abeta1-42 fibrillization, thioflavin S fluorescence, overnight 37 C | 60 tested, 50% active | shares compounds with Tau fil binding; calls by dose curve
Target sequence (P05067 whole entry, looked up): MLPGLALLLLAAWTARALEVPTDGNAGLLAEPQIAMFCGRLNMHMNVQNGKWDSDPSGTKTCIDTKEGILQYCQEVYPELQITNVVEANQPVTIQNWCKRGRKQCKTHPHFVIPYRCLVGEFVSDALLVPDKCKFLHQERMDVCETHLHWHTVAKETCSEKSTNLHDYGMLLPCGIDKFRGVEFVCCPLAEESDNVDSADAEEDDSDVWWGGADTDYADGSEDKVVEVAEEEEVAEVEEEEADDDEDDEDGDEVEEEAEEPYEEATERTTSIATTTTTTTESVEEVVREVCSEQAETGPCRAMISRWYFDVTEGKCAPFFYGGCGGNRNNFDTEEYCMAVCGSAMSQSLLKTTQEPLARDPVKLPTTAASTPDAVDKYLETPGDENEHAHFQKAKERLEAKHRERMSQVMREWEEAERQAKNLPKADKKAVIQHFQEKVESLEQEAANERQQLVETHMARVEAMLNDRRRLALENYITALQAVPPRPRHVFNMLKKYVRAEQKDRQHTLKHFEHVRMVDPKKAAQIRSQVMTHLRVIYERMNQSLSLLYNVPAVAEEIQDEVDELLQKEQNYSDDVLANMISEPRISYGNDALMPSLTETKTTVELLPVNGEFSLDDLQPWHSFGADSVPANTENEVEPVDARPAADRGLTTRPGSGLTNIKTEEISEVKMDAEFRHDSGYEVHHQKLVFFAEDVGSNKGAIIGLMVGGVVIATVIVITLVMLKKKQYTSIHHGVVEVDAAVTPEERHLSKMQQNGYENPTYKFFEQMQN
A number is an active result; – = inactive; ? = inconclusive; · = not tested or not shown; [ ] = remark or other dose. A selection: hits, their analogues and other compounds. The true share with any hit is near 2.3%. Unless noted, the call rests on the fitted dose curve; in most records, active means well fitted curve in the direction sought with a large enough effect; inconclusive means small, poorly fitted or top-dose-only effect, or another doubt; inactive means no such curve, though single readings can be large; an effect the other way counts as inactive or inconclusive.

SMILES | YjeE inh | BRCT inh green | Tau fil binding | Pol III holo inh | Hsp90 Hop PPI | BRCT inh red | others
Cc1ccc2nc(NC(=O)C3CCCN(S(=O)(=O)c4cccc5nsnc45)C3)sc2c1 (stereo not drawn) | – | – | 7.9µM | – | – | – | Tau ThS bind=–;aSyn ThS displ=?;Abeta ThS bind=–
Cn1c(=O)[nH]c2nnc(-c3ccccc3)nc2c1=O | · | · | · | · | · | · | Hsp90-TPR2A inh=–
COc1cc(N)ccc1Cc1ccc(N)cc1OC | – | – | 25µM | – | – | –
CCN(CC)c1ccc(NC(=O)Nc2cccc(C(C)=O)c2)cc1 | – | – | 20µM | – | – | –
CC(=O)NCCNc1ncnc2ccc(-c3ccccc3C#N)cc12 | – | – | – | – | – | –
CCOC(=O)C1OC1c1ccccc1 (stereo not drawn) | – | – | – | – | – | –
C#CCCCCCCCCCCCC(O)CC(O)CO (stereo not drawn) | · | –[3.08 µM] | · | · | · | –
Brc1ccc(-c2nn3c(-c4ccncc4)nnc3s2)o1 | – | – | – | – | – | –
O=C(CN1C(=O)CCC1=O)Nc1nc(-c2ccccn2)cs1 | – | – | – | – | 2.5µM | – | Hsp90-TPR2A inh=-100[alpha-screen platform artifact]
CCN(CC)C(=O)c1sc2nc(-c3ccccn3)[nH]c(=O)c2c1C | – | – | – | – | 7.9µM | – | Hsp90-TPR2A inh=-99[alpha-screen platform artifact]
Cc1nc(N)sc1-c1csc(Nc2ccccc2)n1 | – | – | 20µM | – | ? | –
C=CCNC(=O)C(C#N)c1nc2ccccc2nc1N1CCN(Cc2ccccc2)CC1 (stereo not drawn) | – | – | – | – | – | –
CC=O | – | – | – | – | – | –
O=C(OCCN1C(=O)c2ccccc2C1=O)c1cc(=O)[nH]c2ccccc12 | – | – | – | – | – | –
CCCc1ccc(Oc2cn[nH]c2-c2ccc(O)cc2O)cc1 | – | – | 0.794µM | –[11.4 µM] | –[11 µM] | –
Cc1ccc2oc(=O)c3c4cc(O)c(O)c(C)c4oc3c2c1 | · | – | · | · | · | –
COc1cccc(Cn2c(=O)c(C)nc3cnc(Nc4cccc(OC)c4)nc32)c1 | – | – | – | – | – | –
Cc1ccc2nc(NC(=O)C3CCN(S(=O)(=O)c4cccc5nsnc45)CC3)sc2c1 | – | – | 5µM | – | – | – | Tau ThS bind=–;aSyn ThS displ=?;Abeta ThS bind=–
CCNc1ncc2nc(-c3ccc(F)cc3)c(=O)n(-c3ccccc3)c2n1 | – | – | – | – | – | –
Brc1ccc(-c2nn3c(-c4ccccn4)nnc3s2)o1 | – | – | ? | ? | 7.9µM | – | Hsp90-TPR2A inh=-99[alpha-screen platform artifact]
Cn1cccc1C(=O)Nc1nc(-c2ccccn2)cs1 | – | – | ? | – | 6.3µM | – | Hsp90-TPR2A inh=-100[alpha-screen platform artifact]
O=S(=O)(c1cccc2nsnc12)N1CCc2ccccc2C1 | – | – | 20µM | – | – | –
Cc1cccc(Nc2nc(-c3ccccn3)cs2)n1 | – | – | – | – | – | –
CCS(=O)(=O)Nc1c(C(=O)OC)[nH]c2ccccc12 | – | – | – | – | – | –
Cc1cccc(CNc2ncncc2-c2ccccc2C(F)(F)F)c1 | – | – | – | – | – | –
SMILES | YjeE inh | BRCT inh green | Tau fil binding | Pol III holo inh | Hsp90 Hop PPI | BRCT inh red | others
CCCCNC(=O)CSc1nc2ccccc2c(=O)n1C1CCCC1 | – | – | – | – | – | – | Hsp90-TPR2A inh=-100[alpha-screen platform artifact]
CC(C)=CCC/C(C)=C/CO/N=C1/C[C@@H](O)[C@@H](O)[C@@H]2[C@H]3C(=O)N(c4ccc(F)cc4F)C(=O)[C@@H]3CC[C@H]12 | · | –[15.4 µM] | · | · | · | –[15.4 µM]
COCc1cc(=O)n2c(-c3ccc(C)cc3)n[nH]c2n1 | – | – | 16µM | – | – | –
COCc1cc(=O)n2c(-c3ccccc3OC)n[nH]c2n1 | – | – | – | – | – | –
Nc1ccc2nc(-c3ccc(Cl)cc3)[nH]c2c1 | – | – | 7.9µM | – | ? | – | Tau ThS bind=–;aSyn ThS displ=?;Abeta ThS bind=?
O=C(O)C1=C/C(=C(/c2ccccc2)c2cc(C(=O)O)c(O)c3ccccc23)c2ccccc2C1=O | – | –[15.4 µM] | –[11.4 µM] | –[11.4 µM] | –[11 µM] | –[15.4 µM]
CCCCCCCCC | – | – | – | – | – | –
COc1ccc2nc(NC(=O)c3cnccn3)sc2c1 | – | – | 5.01µM | – | – | –
O=S(=O)(Nc1cccc2ncccc12)c1cccs1 | – | – | – | – | 16µM | – | Hsp90-TPR2A inh=-100[alpha-screen platform artifact]
CC(=O)N1CCN(c2ccc(NCc3cccs3)cc2)CC1 | – | – | 25µM | – | – | –
CCCOC(=O)c1ccc(Oc2c(-c3ccc(O)cc3O)n[nH]c2C)cc1 | – | – | 20µM | – | – | –
C[N+](C)([O-])Cc1cc(-c2ccccc2)ccc1O | – | –[15.4 µM] | –[11.4 µM] | –[11.4 µM] | –[11 µM] | –[15.4 µM]
CCN(CC)C(=O)c1sc2nc(-c3ccncc3)[nH]c(=O)c2c1C | – | – | – | – | – | –
CC1=CC(C)(C)N(C(=O)c2ccccc2)c2ccccc21 | – | – | – | – | ? | –
CCCCOC(=O)CN1C(=O)c2ccc(C(=O)OCCCC)cc2C1=O | – | – | – | – | 25µM | –
O=C(Nc1ccc(Nc2ccccc2)cc1)N1CCOCC1 | – | – | 16µM | – | – | –
Cc1ccc(NC(=O)CCCCCC2NC(=O)NC2C)cc1 (stereo not drawn) | – | – | – | – | 0.013µM | – | Hsp90-TPR2A inh=-99[alpha-screen platform artifact]
CN1CCN(c2ncc3nc(-c4cc(F)cc(F)c4)c(=O)n(C4CC4)c3n2)CC1 | – | – | 16µM | – | ? | –
COc1cc(NC(=O)c2ccc(Cl)cc2)c(OC)cc1NC(=O)CN1CCOCC1 | – | – | 20µM | – | – | –
O=c1c(-c2ccc(Cl)cc2)nc2cnc(N3CCNCC3)nc2n1Cc1cccs1 | – | – | 3.2µM | 25µM | – | –
Cn1c(=O)c2c(nc(CN3CCC(C(N)=O)CC3)n2Cc2c(F)cccc2Cl)n(C)c1=O | – | – | – | – | – | –
CC1Cc2ccccc2N1S(=O)(=O)c1cccc2nsnc12 (stereo not drawn) | – | – | 25µM | – | – | –
